Data reported in PubChem BioAssay.
Several values for one entry are separate records, joined by “and”; a condition that tells them apart may be missing. Equal values may be shown once. For some of these results: Measured potencies and affinities stand elsewhere. Activity calls are given as the source filed them.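 How the source made its calls, unless noted: active means thallium flux through the channel raised or lowered by more than 3 SD from vehicle-only wells, actives on both sides; inactive means the rest.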

Key:
[1] = compounds altering viability of human ES cells (AID 493140; call rule not given here;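 further: cells exposed to compounds for four days before counting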); details: human embryonic stem cell survival screen; stronger effect = higher value
[2] = P. berghei load reduction in hepatocytes – cell-based, HepG2, luciferase luminescence, HepG2 viability, primary screen (AID 624349; in the data active means parasite load remaining mostly below about 12%, no sharp cut-off; inactive means mostly above about 10%;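 further: 100% = mean of DMSO negative control wells on the same plate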); details: P. berghei liver stage in HepG2, luciferase luminescence, concentration not given here; parasite load remaining: stronger effect = lower value; viability: measured here: HepG2 viability without parasites
[3] = signal quenchers or enhancers, Cy5 substrate/SSB – biochemical, NIH Clinical Collection, E. coli SSB, artefact control for HCV NS3 helicase inhibitor project (AID 743268; call rule not given here); details: Cy5-oligo bound E. coli SSB, fluorescence interference
[4] = modulation of C. elegans fzo-1 (AID 1259413; call rule not given here;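 further: fzo-1 mutant C. elegans worms in liquid wells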); details: C. elegans fzo-1 modulator screen, mean read-out; stronger effect = higher value
[5] = galactose survival enhancers in mitochondrial complex I cybrids – cell-based, galactose medium, ATP luminescence, primary screen (AID 1645843;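 active means z-score of at least 1.8 in each of two replicates, scored against plate mean and spread of sample wells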;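 further: positive z means more ATP and so rescue of galactose-driven cybrid death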); details: complex I mutant cybrid cells, 72 h, stronger effect = higher value
[6] = tested on: F380Y/beta1; experiment: BK channel mutant inhibitors and activators – cell-based, U2OS BacMam, thallium flux, beta subunits, selectivity assay, profiling panel (AID 1259406); details: U2OS BacMam BK variants, at 30 µM;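 further: initial slope of Thallos dye fluorescence rise after thallium is added; log ratio against the mean of 0.3% DMSO vehicle wells on the same plate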
[7] = tested on: F380Y/beta4; experiment: as above; details: U2OS BacMam BK variants, at 30 µM
[8] = tested on: R275C; experiment: as above; details: U2OS BacMam BK variants, at 30 µM
[9] = tested on: R275C/beta1; experiment: as above; details: U2OS BacMam BK variants, at 30 µM
[10] = tested on: R275C/beta2Delta; experiment: as above; details: U2OS BacMam BK variants, at 30 µM
[11] = tested on: R275C/beta4; experiment: as above; details: U2OS BacMam BK variants, at 30 µM
[12] = tested on: R275C/Slo1WT/beta2; experiment: as above; details: U2OS BacMam BK variants, at 30 µM
[13] = blockers of polyQ-driven CASP3 activation – cell-based (AID 1583); details: polyglutamine-induced caspase-3 activation, cell assay; stronger effect = higher value; concentration not given here
[14] = yeast 75Q aggregation reduction – 75Q-TubU reporter (AID 1593); details: Yeast 75Q polyglutamine aggregation reporter
[15] = restoration of touch response, mutant HTT neurons – whole organism, C. elegans mechanosensory neurons, N-terminal huntingtin (AID 1599); details: C. elegans polyQ-huntingtin mechanosensory neurons, stronger effect = higher value
[16] = blockers of cytochrome c efflux from mitochondria – biochemical, purified mitochondria (AID 1603); details: stronger effect = lower value;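 further: mouse liver mitochondria challenged with calcium chloride; signal normalized to the plate average as 100%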
[17] = polyglutamine aggregate formation blockers (AID 1604); details: polyglutamine-induced protein aggregation inhibition assay; stronger effect = higher value; tested at 2.5 µM
[18] = glutamate transport activators, MN-1 cells, MN-1 cell line (AID 1612); details: MN-1 motor neuron cells, stronger effect = higher value;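 further: tested at 1 µM final; 0% = mean of DMSO vehicle wells on each plate; positive means more glutamate uptake than control and negative means less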
[19] = 75Q-TubH aggregate inhibition, S. cerevisiae, yeast (AID 1616); details: S. cerevisiae 75Q-TubH polyglutamine aggregation suppression; stronger effect = higher value

For `CN(C)CC/C=C1\c2ccccc2COc2ccccc21`, the survival [1] was 18.8 (inactive), the parasite load remaining [2] was 66.1% (inactive) and 36% (inactive) and 100% (inactive) and the viability [2] was 121% and 46.9% and 88.3%. The fluorescence ratio [3] was 0.98 (inactive), the mean signal [4] was 222 (inactive) and the z-score [5] was -0.51 (inactive) and -1.11 (inactive). The log fold change Tl+ flux [6] was 0.078 (inactive), the log fold change Tl+ flux [7] was 0.0925 (inactive) and the log fold change Tl+ flux [8] was -0.0142 (inactive). For the same molecule, the log fold change Tl+ flux [9] was 0.119 (active), the log fold change Tl+ flux [10] was 0.0609 (inactive) and the log fold change Tl+ flux [11] was 0.0396 (inactive). The log fold change Tl+ flux [12] was -0.0225 (inactive).

In the case of `c1ccc(-c2ccc(C(c3ccccc3)n3ccnc3)cc2)cc1` (centres undefined), the fluorescence ratio [3] is reported as 1.01 (inactive), the mean signal [4] is reported as 204 (inactive) and the z-score [5] is reported as -1.87 (inactive) and -2.02 (inactive). The log fold change Tl+ flux [6] was 0.00744 (inactive), the log fold change Tl+ flux [7] was 0.00227 (inactive) and the log fold change Tl+ flux [8] was -0.0477 (inactive). The log fold change Tl+ flux [9] was 0.164 (active), the log fold change Tl+ flux [10] was -0.336 (active) and the log fold change Tl+ flux [11] was -0.0228 (inactive). The log fold change Tl+ flux [12] was -0.0124 (inactive).

Molecule `COc1cc(NC(C)CCCN)c2ncccc2c1` (centres undefined) has an inhibition [13] of 18.8%, a score [14] of 1.79 and a rescue above control [15] of 0. The cytochrome c release ratio [16] was 0.68, the inhibition of aggregation [17] was 78.1% and the glutamate uptake change [18] was -1.37%. For the same molecule, the aggregation suppression score [19] was 1.22, the survival [1] was 5.33 (inactive) and the fluorescence ratio [3] was 0.96 (inactive). For the same molecule, the mean signal [4] was 225 (inactive), the z-score [5] was -1.43 (inactive) and -2.4 (inactive) and the log fold change Tl+ flux [6] was -0.102 (inactive). The log fold change Tl+ flux [7] was -0.0853 (inactive), the log fold change Tl+ flux [8] was -0.164 (active) and the log fold change Tl+ flux [9] was 0.0817 (inactive). The log fold change Tl+ flux [10] was 0.0117 (inactive), the log fold change Tl+ flux [11] was 0.0128 (inactive) and the log fold change Tl+ flux [12] was -0.0635 (inactive).

Work on `Cc1cccc(Nc2ccccc2C(=O)O)c1C` yielded an inhibition [13] of 14.9%, a score [14] of 0.19 and a rescue above control [15] of 14.6. For the same molecule, the cytochrome c release ratio [16] was 1, the inhibition of aggregation [17] was 32.9% and the glutamate uptake change [18] was -12.3%. For the same molecule, the aggregation suppression score [19] was 0.495, the survival [1] was 12.2 (inactive) and the fluorescence ratio [3] was 1 (inactive). The mean signal [4] was 235 (inactive), the z-score [5] was 0.385 (inactive) and 1.06 (inactive) and the log fold change Tl+ flux [6] was 0.147 (active). For the same molecule, the log fold change Tl+ flux [7] was 0.146 (active), the log fold change Tl+ flux [8] was 0.009 (inactive) and the log fold change Tl+ flux [9] was 0.182 (active). For the same molecule, the log fold change Tl+ flux [10] was 0.117 (active), the log fold change Tl+ flux [11] was 0.0837 (inactive) and the log fold change Tl+ flux [12] was 0.00462 (inactive).

In the case of `CC(C)Oc1ccc2c(=O)c(-c3ccccc3)coc2c1`, the parasite load remaining [2] is reported as 170% (inactive), the viability [2] is reported as 63.7% and the fluorescence ratio [3] is reported as 1.05 (inactive). The mean signal [4] was 191 (inactive), the z-score [5] was -0.74 (inactive) and the log fold change Tl+ flux [6] was -0.0734 (inactive). For the same molecule, the log fold change Tl+ flux [7] was -0.0682 (inactive), the log fold change Tl+ flux [8] was -0.0788 (inactive) and the log fold change Tl+ flux [9] was -0.122 (active). For the same molecule, the log fold change Tl+ flux [10] was -0.0975 (active), the log fold change Tl+ flux [11] was -0.0145 (inactive) and the log fold change Tl+ flux [12] was 0.013 (inactive).

Work on `CC(=O)OCC[N+](C)(C)C` yielded an inhibition [13] of 26.2%, a score [14] of 1.05 and a rescue above control [15] of 5.33. It also gave a cytochrome c release ratio [16] of 1.31, an inhibition of aggregation [17] of 74.9% and a glutamate uptake change [18] of -18.6%. For the same molecule, the aggregation suppression score [19] was 1.22, the fluorescence ratio [3] was 1.03 (inactive) and the mean signal [4] was 251 (inactive). For the same molecule, the z-score [5] was 1.64 (inactive) and 0.235 (inactive), the log fold change Tl+ flux [6] was 0.000642 (inactive) and the log fold change Tl+ flux [7] was -0.0182 (inactive). For the same molecule, the log fold change Tl+ flux [8] was -0.00869 (inactive), the log fold change Tl+ flux [9] was -0.00581 (inactive) and the log fold change Tl+ flux [10] was -0.00325 (inactive). The log fold change Tl+ flux [11] was 0.0607 (inactive) and the log fold change Tl+ flux [12] was 0.0039 (inactive).

For `COc1ccc([C@@H]2Sc3ccccc3N(CCN(C)C)C(=O)[C@@H]2OC(C)=O)cc1`, the survival [1] was 19.4 (inactive), the fluorescence ratio [3] was 0.95 (inactive) and the mean signal [4] was 243 (inactive). For the same molecule, the log fold change Tl+ flux [6] was 0.0592 (inactive), the log fold change Tl+ flux [7] was 0.0311 (inactive) and the log fold change Tl+ flux [8] was -0.0404 (inactive). For the same molecule, the log fold change Tl+ flux [9] was 0.0836 (inactive), the log fold change Tl+ flux [10] was 0.0243 (inactive) and the log fold change Tl+ flux [11] was 0.104 (inactive). The log fold change Tl+ flux [12] was 0.0487 (inactive).

In the case of `CN[C@@H]1[C@H](O)[C@H](NC)[C@H]2O[C@@]3(O)C(=O)C[C@@H](C)O[C@H]3O[C@@H]2[C@H]1O`, the inhibition [13] is reported as 16.9%, the score [14] is reported as 1.49 and the rescue above control [15] is reported as 0.75. It also gave a cytochrome c release ratio [16] of 0.85, an inhibition of aggregation [17] of 14.3% and a glutamate uptake change [18] of -0.34%. The aggregation suppression score [19] was 1.46, the survival [1] was 3.25 (inactive) and the fluorescence ratio [3] was 1.06 (inactive). For the same molecule, the z-score [5] was 0.84 (inactive) and 1 (inactive), the log fold change Tl+ flux [6] was 0.00447 (inactive) and the log fold change Tl+ flux [7] was 0.0229 (inactive). For the same molecule, the log fold change Tl+ flux [8] was 0.108 (active), the log fold change Tl+ flux [9] was 0.0857 (inactive) and the log fold change Tl+ flux [10] was -0.00159 (inactive). For the same molecule, the log fold change Tl+ flux [11] was 0.0437 (inactive) and the log fold change Tl+ flux [12] was -0.0137 (inactive).

In the case of `CCCCCCCCCCC[C@@H](C[C@@H]1OC(=O)[C@H]1CCCCCC)OC(=O)[C@H](CC(C)C)NC=O`, the parasite load remaining [2] is reported as 74.9% (inactive), the viability [2] is reported as 74.1% and the fluorescence ratio [3] is reported as 1.04 (inactive). For the same molecule, the mean signal [4] was 258 (inactive), the z-score [5] was 0.54 (inactive) and the log fold change Tl+ flux [6] was 0.0468 (inactive). The log fold change Tl+ flux [7] was 0.0138 (inactive), the log fold change Tl+ flux [8] was -0.0306 (inactive) and the log fold change Tl+ flux [9] was -0.0228 (inactive). For the same molecule, the log fold change Tl+ flux [10] was -0.0121 (inactive), the log fold change Tl+ flux [11] was -0.0426 (inactive) and the log fold change Tl+ flux [12] was -0.00736 (inactive).

In the case of `CC[C@H](C)C(=O)O[C@H]1C[C@H](O)C=C2C=C[C@H](C)[C@H](CC[C@@H](O)C[C@@H](O)CC(=O)O)[C@H]21`, the parasite load remaining [2] is reported as 98.4% (inactive), the viability [2] is reported as 77.5% and the fluorescence ratio [3] is reported as 1.01 (inactive). For the same molecule, the mean signal [4] was 245 (inactive), the z-score [5] was 0.175 (inactive) and the log fold change Tl+ flux [6] was -0.03 (inactive). The log fold change Tl+ flux [7] was 0.0119 (inactive), the log fold change Tl+ flux [8] was -0.0381 (inactive) and the log fold change Tl+ flux [9] was -0.014 (inactive). For the same molecule, the log fold change Tl+ flux [10] was 0.0137 (inactive), the log fold change Tl+ flux [11] was -0.0312 (inactive) and the log fold change Tl+ flux [12] was -0.0454 (inactive).
